# Assay outcomes (PubChem BioAssay)
# The list is not random: actives were taken first. Their share in the collection is about 19%.
# IL1B secr inh: blocks inflammasome-driven IL-1 beta release | 360,000 tested, 4.7% active | activity change, % at 57.5 µM | THP-1 LPS/ATP IL-1B secretion, AlphaLISA, 16 h; hits give low values; in the data active means activity change below about -50%; inconclusive means mostly about -30% to -49%
#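 Secreted IL-1B measured by AlphaLISA bead assay after 16 h compound exposure of THP-1 cells; compounds (final up to 57.5 uM) added 1 h before LPS (250 ng/mL) and ATP (1.25 mM) stimulation; lower signal means less secretion.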
# TDP1 cell CPT: growth inhibition of DT40 Tdp1-/-;hTDP1 cells with camptothecin (screen for TDP1 inhibitors); chicken DT40 Tdp1-/-;hTDP1 cells + 20 nM CPT, ATP luminescence, 48 h; Potency, µM (titrated, usually from 46.2 µM), hits mostly inhibitors; 420,000 tested, 12% active; AID 686979; further: nearly all actives have a fitted effect of over 55% in size
#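 Chicken DT40 Tdp1-/- cells complemented with human TDP1, 400 cells/well, exposed to compounds plus 20 nM camptothecin for at least 48 h at 37 C; viability read as ATP content by CellTiter-Glo luminescence.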
# HepG2 viability: counter-screen for TGF-b inhibitors: cytotoxicity in HepG2 cells; HepG2 CAGA-GFP viability, ATP luminescence, 18 h; Potency, µM (series often up to 46.1 µM), most hits filed as cytotoxic; 410,000 tested, 0.76% active
#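 CellTiter-Glo luminescence gave cytotoxicity after 18 hours at 37 degrees C. The cells were HepG2 CAGA-GFP in 1% FBS DMEM, stimulated with 500 pg/mL TGF-beta after compound addition. %Activity was normalised to no-cell wells (complete cell-killing) and DMSO (no toxicity), and curves were fitted and classified.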
# TDP1 cell noCPT: qHTS for Inhibitors of human tyrosyl-DNA phosphodiesterase 1 (TDP1): qHTS in cells in absence of CPT | DT40 Tdp1-/- hTDP1 cells, no CPT, ATP luminescence, 48 h | Potency, µM (titrated, usually from 46.2 µM), most hits filed as inhibitors | 420,000 tested, 15% active | AID 686978, 2013; further: nearly all actives have a fitted effect of over 55% in size
#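 Camptothecin absent (DMSO only). Human TDP1-complemented DT40 knockout cells, 400 cells/well, 37 °C for minimum 48 hr; ATP measured via CellTiter-Glo, 30 min dark incubation, luminescence.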
# ASM inhibitor: inhibitors of human secretory acid sphingomyelinase; P17405; placental ASM, HMU-PC fluorogenic substrate, 60 min; Potency, µM (top dose mostly 57.5 µM), hits mostly inhibitors; 340,000 tested, 0.006% active; AID 504937
# Target sequence (P17405 47-631 limits assumed): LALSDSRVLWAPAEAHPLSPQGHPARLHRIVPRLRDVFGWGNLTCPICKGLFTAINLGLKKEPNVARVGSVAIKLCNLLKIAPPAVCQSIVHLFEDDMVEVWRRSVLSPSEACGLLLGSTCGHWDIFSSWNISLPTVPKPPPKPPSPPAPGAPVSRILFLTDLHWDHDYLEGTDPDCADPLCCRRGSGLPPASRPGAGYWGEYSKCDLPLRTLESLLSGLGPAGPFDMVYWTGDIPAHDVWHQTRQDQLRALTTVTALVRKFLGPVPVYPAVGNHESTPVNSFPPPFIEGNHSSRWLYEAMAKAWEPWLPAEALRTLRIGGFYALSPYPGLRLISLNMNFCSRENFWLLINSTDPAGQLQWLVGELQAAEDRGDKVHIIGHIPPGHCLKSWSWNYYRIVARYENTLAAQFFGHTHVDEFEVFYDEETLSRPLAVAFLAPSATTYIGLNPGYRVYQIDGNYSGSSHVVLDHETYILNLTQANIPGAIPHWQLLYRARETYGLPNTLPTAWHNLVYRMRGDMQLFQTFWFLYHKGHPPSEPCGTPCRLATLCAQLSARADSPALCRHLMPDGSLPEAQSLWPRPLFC
#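 Fluorescence read-out (Ex 386 nm, Em 447 nm) after stopping the reaction at pH 10. Enzyme: ASM from human placenta; substrate HMU-PC0, 9 uM final; 60 min, 37 °C. Compound preincubation 10 min, ambient temperature.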
# TGFb inhibitor: TGF-b pathway inhibition; HepG2 CAGA-GFP TGF-b/SMAD3 reporter, GFP fluorescence, 18 h; TGF-beta stimulated, 500 pg/mL final; Potency, µM (titrated, usually from 46.1 µM), hits mostly inhibitors; 410,000 tested, 1.2% active; further: nearly all actives have a fitted effect of over 65% in size
#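 HEPG2 CAGA-GFP reporter cells (1000/well, DMEM with 1% FBS) received compounds, then recombinant TGF-beta at 500 pg/mL final for 18 hours at 37 degrees C. Per-cell GFP summed per well was normalised to unstimulated and stimulated DMSO controls before curve fitting.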
# A number is an active result; – = inactive; ? = inconclusive; · = no result shown; ! = a repeat was not active; [ ] = another dose, or the depositor's remark. Unless noted, the call rests on the fitted dose curve; in most records, active means well fitted curve in the direction sought with a large enough effect; inconclusive means small, poorly fitted or top-dose-only effect, or another doubt; inactive means no such curve, though single readings can be large; an effect the other way counts as inactive or inconclusive.
SMILES,IL1B secr inh,TDP1 cell CPT,HepG2 viability,TDP1 cell noCPT,ASM inhibitor,TGFb inhibitor
CCN(CC)CCSc1nnc2c3cc(F)ccc3n(C)c2n1,·,–,–,?,·,–
C=C1C(=O)C=C2CN(C(=O)c3ccccc3)[C@@](Cc3ccc(F)cc3)(C(=O)OC)[C@@H]12,-103,0.16µM,3.2µM,0.052µM,–,1.8µM
COc1cc(-c2nc(-c3cccc(C)c3)no2)cc(OC)c1OC,–,18µM,–,23µM,–,–
CC(=O)c1ccc(S(=O)(=O)NCCc2cn3ccc(C)cc3n2)cc1,–,–,–,–,–,–
COc1ccc(-n2cc(C(=O)NC(C)c3ccccc3)c3ccccc3c2=O)cc1 (stereo unspecified),·,18.4µM,–,?,·,?
Cc1cc(F)ccc1S(=O)(=O)N1CCCOC1CNC(=O)C(=O)NCCc1c[nH]c2ccccc12 (stereo unspecified),?,16µM,–,?,–,–
Cc1nc(N)nc(N)c1/C=C/C(C)(C)c1ccc(Cl)cc1,-106,?,–,0.033µM,–,?
CCn1nc(C)c(/C=N/NC(=O)c2ccc3c(c2)c(C)c(C)n3Cc2ccccc2)c1C,–,10.3µM,–,10.3µM,–,–
O=C(COc1ccccc1)NCc1ccccc1,–,–,–,–,–,–
O=C(O)CCc1ccc(-c2ccc(Br)cc2)n1-c1ccccc1O,·,–,–,–,·,–
O=C(CCCSc1nc2ccccc2[nH]1)NCc1ccccc1F,–,?,–,21µM,–,–
C1=C(c2cc3ccccc3cn2)CCCC1,–,?,–,–,–,–
Cc1ccccc1Cn1c(=O)n(CC2CCC(C(=O)N3CCC(C)CC3)CC2)c(=O)c2sccc21 (stereo unspecified),·,23.1µM,–,16.4µM,·,?
CC(C)(C)C(=O)Nc1ccc(C(=O)N/N=C/c2ccccc2OC(=O)c2ccc(Cl)cc2)cc1,–,5.2µM,–,4.6µM,–,?
CC(=O)N1CCN(C(=O)COC(=O)CNC(=O)c2ccccc2C)CC1,–,–,–,–,–,–
COc1ccc(CCN2CC(C(=O)N(C)CC(=O)Nc3cccc(F)c3)CC2=O)cc1OC (stereo unspecified),–,–,–,–,–,–
O=P(Cc1cc(Br)cc(Br)c1OCCO)(c1ccccc1)c1ccccc1,·,?,–,?,–,–
COc1ccc(C(CC(=O)c2ccc(C)cc2)C(C#N)C#N)cc1OC (stereo unspecified),-100,4.1µM,–,5.2µM,–,?
CCN(CC)CCNC(=O)c1ccc(NC(=O)c2ccc(COc3ccccc3)cc2)cc1,–,23.1µM,–,–,–,–
Nc1ccc(/C=C/c2ccnc3ccccc23)cc1,·,10µM,–,11µM,·,–
CCN1CCN(c2nnc(-c3ccccc3)c3ccccc23)CC1,–,–,–,–,–,–
Nc1nc(N)c(N=O)c(OCC2CCCCC2)n1,?,12µM,–,7.3µM,–,–
O=C(NCC1CCC2(CCN(Cc3cccc4ncccc34)CC2)O1)c1ccccc1 (stereo unspecified),·,–[9.04 µM],·,–,·,·
CCS(=O)(=O)c1nc(S(=O)(=O)c2ccc(C)cc2)c(NC(C)c2ccccc2)s1 (stereo unspecified),·,?,–,?,·,–
CC(C)c1ccc(C2c3c(-c4ccccc4O)n[nH]c3C(=O)N2Cc2ccncc2)cc1 (stereo unspecified),·,?,–,?,·,?
SMILES,IL1B secr inh,TDP1 cell CPT,HepG2 viability,TDP1 cell noCPT,ASM inhibitor,TGFb inhibitor
C[C@H](CO)N1C[C@H](C)[C@H](CN(C)C(=O)Nc2ccc(C(F)(F)F)cc2)Oc2ncc(-c3cccnc3)cc2C1=O,–,–,–,?,·,–
Cc1ccc(S(=O)(=O)NCc2ccccn2)c(C)c1C,–,–,–,–,–,–
C=CCn1c(C)cc(C(=O)CN2NS(=O)(=O)c3ccccc3C2=O)c1C,–,4.61µM,–,3.66µM,–,?
Cc1cccc(N2CCN(C(=O)CCC(=O)N3CC(C)Oc4ccc(C)cc43)CC2C)c1 (stereo unspecified),–,16.4µM,–,?,–,?
O=C(CC(=O)c1ccccc1)CC(O)(C=Cc1ccccc1)c1ccccc1 (stereo unspecified),–,21µM,–,16µM,–,–
COC(=O)c1c(NC(=O)C2CCCCC2)sc2c1CCN(C(C)C)C2,–,?,–,?,–,–
O=C(O)Cc1sc(Nc2ccc(F)cc2)nc1-c1cccs1,–,–,–,–,–,–
COc1ccc(NC(=O)c2ccc3ccccc3n2)cc1S(=O)(=O)Nc1ccccc1Cl,–,?,–,23µM,–,–
CC(=O)Nc1cccc(NC(=O)CSc2nc(C3CC3)nc3ccccc23)c1,-79.4,4.11µM,–,7.31µM,–,–
CCC(C)NC(=O)C1c2ccccc2C(=O)N(c2ccc(OC)cc2)C1c1ccc(OC)cc1 (stereo unspecified),–,?,–,21µM,–,–
CCCOc1ccc(F)cc1-c1cc(C(=O)Nc2ccc(OC)c(OC)c2)[nH]n1,-68,21µM,–,?,·,?
CC(=O)N1CCC2(CC1)CCN(c1ccccn1)CC2,·,–,·,–,·,·
COc1ccc(-c2nc(C#N)c(NCCCN(C)C)o2)cc1OC,–,–,–,–,–,–
NC(=S)N/N=C/c1c(O)c(Br)cc2oc3c(c12)CCCC3,–,5.2µM,–,5.2µM,–,?
COc1ccc([C@H]2CC(=O)C=C(c3cc(F)ccc3F)C2)cc1OC,–,?,–,–,–,–
CC(C)CC(=O)Nc1cc(-c2ccccc2F)nn1-c1ccccc1,·,26µM,–,12µM,·,–
Cc1ccc(OCC(O)CN2CCOCC2)cc1 (stereo unspecified),–,–,–,–,–,–
CC(C)(C)OC(=O)C[C@H]1C/C=C\C[C@H](CC(=O)N(CCO)Cc2ccccc2)C(=O)N[C@@H](c2ccccc2)COC1=O,–,?,–,?,–,–
CC(=O)c1ccc(N2CCN(C(=O)NCc3noc4ccc(C)cc34)CC2)cc1,·,?,–,?,·,–
COc1ccc(CNCC(=O)Nc2cccc(S(N)(=O)=O)c2)cc1,–,–,–,–,–,–
O=C(CSc1nnc2ccc(-c3cccnc3)nn12)Nc1ccccc1F,–,–,–,–,–,–
NC(Cc1ccc(F)cc1)c1csc(Nc2cc(NCc3ccco3)ncn2)n1 (stereo unspecified),-55,23µM,–,21µM,·,?
CN(CC(=O)Nc1ccccc1Cl)C(=O)CSc1ncc(C(F)(F)F)cc1Cl,–,–,–,–,–,–
O=C(COC(=O)[C@@H]1CCCN1C(=O)c1cccs1)Nc1ccc(F)cc1[N+](=O)[O-],–,–,–,–,–,–
CN(C)C(=S)N=Nc1[nH]c2ccccc2c1O,–,0.58µM,–,0.52µM,–,2.8µM
Cc1cccc2nc(CSC(=N)N)c(Br)n12,-68,?,–,?,–,?
